Where “and” joins values, the source holds several entries; their conditions need not be identical. Equal entries are not always repeated. This is part of a sample that, as a whole, favours compounds with a hit. Of some 83,000 tested, about 20% had one in any assay.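 Compound tested at a single concentration for 48 hours in 96-well plates; a percent growth value below 10 was scored as active.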 Values without a mark were called inactive. Calls of active or inactive are those of the source. Where a SMILES comes first, the peptide text is derived from it.
What was measured:
Experiment in all cases: NCI-60 one-dose screen, 48 h (100 = growth as untreated, 0 = no growth, -100 = all killed)
HT29 colon = settings: 10 µM unless noted
SNB-75 CNS = settings: 10 µM unless noted
SNB-19 CNS = settings: 10 µM unless noted
U251 CNS = settings: 10 µM unless noted
PC-3 prostate = settings: 10 µM unless noted
SK-MEL-5 melanoma = settings: 10 µM unless noted
UACC-62 melanoma = tested on: UACC-62 melanoma
LOX IMVI melanoma = settings: 10 µM unless noted
SK-MEL-28 melanoma = settings: 10 µM unless noted
HCT-15 colon = settings: 10 µM unless noted

| SMILES | growth (HT29 colon) | growth (SNB-75 CNS) | growth (SNB-19 CNS) | growth (U251 CNS) | growth (PC-3 prostate) | growth (SK-MEL-5 melanoma) | growth (UACC-62 melanoma; 10 µM unless noted) | growth (LOX IMVI melanoma) | growth (SK-MEL-28 melanoma) | growth (HCT-15 colon) | growth (UACC-62 melanoma; 10 µM) | growth (UACC-62 melanoma; 100 µM) |
| --- | --- | --- | --- | --- | --- | --- | --- | --- | --- | --- | --- | --- |
| CC(=O)Nc1ccc(S(N)(=O)=O)cc1 | 106% and 96.8% | 107% and 92.5% | 98.3% and 107% | 93% and 96.2% | 81.2% and 99.1% | 93.2% and 101% | 99.8% | 98% and 92.1% | 107% and 110% | – | – | – |
| N#CC(C#N)N=Nc1cc(Cl)ccc1Cl | 101% | 74.8% | 93.6% | 96.6% | 106% | 106% | 99.1% | 109% | 109% | 101% | – | – |
| CC(C)NCC(O)c1ccc(O)c(O)c1 (centres undefined) | 100% and 111% | 75.3% and 83.1% and 82.2% | 101% and 89.5% and 93.5% | 98.6% and 118% and 99.2% | 93.8% and 95.8% | 94.6% and 90.3% and 120% | 101% and 109% and 98.5% | 94.2% and 111% and 95.4% | 107% and 116% and 101% | 104% and 106% and 99.5% | – | – |
| CC(=O)OCC1OC(OC(C)=O)C(OC(C)=O)C(OC(C)=O)C1OC(C)=O (centres undefined) | 110% and 115% | 67.1% and 98.6% | 102% and 106% | 95.6% and 96% | 105% and 104% | 102% and 100% | 109% and 99.9% | 96.9% and 97.3% | 103% and 109% | 98.2% and 104% | – | – |
| CC1CCC2(C(=O)O)CCC3(C)C(=CCC4C5(C)CCC(O)C(C)(C)C5CCC43C)C2C1C (centres undefined) | 48.3% and 111% | 32.2% and 95.6% | 63.4% and 91.6% | 42.9% and 77.6% | 65.1% and 79.8% | 24.7% and 96.2% | – | – | 35.9% and 78.7% | 32.4% and 66.2% | 88.6% and 81.2% | -65.9% (active) and -92.3% (active) |
| O=CN1CCCCC1 | 108% | 94.3% | 107% | 110% | 106% | 100% | – | 96.6% | 110% | 106% | – | – |
| OCC1OC(O)C(O)C(O)C1O (centres undefined) | 92.5% | – | 107% | 113% | 92.2% | 110% | 117% | 100% | – | 97.2% | – | – |
| Nc1cc(N)c(N)cc1N | 82.4% | 56.6% | 84.5% | 15.6% | 92.7% | -92.7% (active) | -40.3% (active) | – | 78.7% | 54.2% | – | – |
| O=C1c2c(O)ccc(O)c2C(=O)c2c(NCCNCCO)ccc(NCCNCCO)c21 | -59.8% (active) and -43.2% (active) | -90.4% (active) | -40.6% (active) and -58.3% (active) | -67% (active) and -99.7% (active) | -28% (active) and -55.3% (active) | -100% (active) | -91.9% (active) and -86.7% (active) | -66.4% (active) and -76.2% (active) | – | -14.2% (active) and 3.08% (active) | – | – |
| NC(Cc1ccccc1)C(=O)NC(Cc1ccccc1)C(=O)O (stereo not drawn) (H-Phe-Phe-OH; configuration not given here) | 101% and 104% | 88.1% and 93.5% | 94.5% and 100% | 99% and 94% | 95.2% and 90.6% | 100% and 94.8% | 104% | – | 103% and 105% | 106% and 98.3% | – | – |
| CC(=O)OC(C)C(=O)NCC(C)O (centres undefined) | 110% | 93.2% | 110% | – | 96.6% | – | 122% | 101% | 105% | 100% | – | – |
| O=C(CO)C(O)C(O)C(O)C(O)CO (centres undefined) | 109% | 106% and 89.1% | 104% and 103% | 95.7% and 95.4% | 101% and 96.1% | 95.4% and 103% | 98.3% and 101% | 103% and 98.5% | 108% and 101% | – | – | – |
| c1ccc(CNCCNCc2ccccc2)cc1 | 108% | 86.7% | 107% | 96% | 92.4% | 107% | 105% | – | 108% | 101% | – | – |
| CC1(C)COC(=S)N1 | 104% | 87.4% | 107% | 101% | 100% | 112% | 93% | 99.9% | 104% | 103% | – | – |
| NC1CCC(C(=O)O)CC1 (centres undefined) | 101% and 102% | 85.8% and 82% | 105% and 110% | 103% and 106% | 93.3% and 86.9% | 102% and 103% | 97.7% and 101% | 107% and 96.2% | 103% and 107% | 106% and 98.9% | – | – |
| c1ccc(-c2nc3ccccc3s2)cc1 | 114% | 91.7% | 95.3% | 99.6% | 86.9% | 89.8% | 75.7% | – | 104% | 92.2% | – | – |
| NC(Cc1c[nH]c2ccccc12)C(=O)O (centres undefined) | 110% and 97.4% | 94.4% and 79.6% | 104% | 103% and 97.4% | 91% and 86.7% | 124% and 101% | 87.3% and 92.5% | – | 132% and 106% | 107% and 104% | – | – |
| CN(C)CC1CCCCCC(CN(C)C)C1=O (centres undefined) | 31.8% | 98.4% | 108% | 89% | 86.7% | 104% | 91.9% | – | 94.8% | – | – | – |
| O=c1[nH]cnc2c1ncn2C1OC(CO)C(O)C1O (centres undefined) | 116% and 109% | 115% and 99.9% and 98.8% | 99.5% and 106% and 93.5% | 108% and 110% and 102% | 89.3% and 81.6% and 98.8% | 106% and 109% and 107% | 96.1% and 106% and 98.6% | 101% and 103% and 91.7% | 113% and 116% and 118% | – | – | – |
